Screening data deposited in PubChem BioAssay by several laboratories.
Hits are enriched below; roughly 2.1% of the tested compounds scored in any of these assays.
LANA-H2B inh: blocks KSHV LANA binding to histone H2A/H2B. Q9QR71. cell-free LANA-H2A/H2B peptide, fluorescence polarization. inhibition, % (concentration not given with the values). actives 0.6% (n = 320,000); in the data active = inhibition mostly above about 10%, no sharp cut-off; inactive = mostly below about 6.7%
HDAC3 inh: blocks human histone deacetylase 3; recombinant HDAC3, fluorogenic peptide/trypsin coupled, fluorescence; actives 0.15% (n = 320,000); O15379; inhibition, % at 8.3 µM; in the data active = inhibition above about 26%, passing the limit was not always enough
Target sequence (O15379 whole entry, looked up): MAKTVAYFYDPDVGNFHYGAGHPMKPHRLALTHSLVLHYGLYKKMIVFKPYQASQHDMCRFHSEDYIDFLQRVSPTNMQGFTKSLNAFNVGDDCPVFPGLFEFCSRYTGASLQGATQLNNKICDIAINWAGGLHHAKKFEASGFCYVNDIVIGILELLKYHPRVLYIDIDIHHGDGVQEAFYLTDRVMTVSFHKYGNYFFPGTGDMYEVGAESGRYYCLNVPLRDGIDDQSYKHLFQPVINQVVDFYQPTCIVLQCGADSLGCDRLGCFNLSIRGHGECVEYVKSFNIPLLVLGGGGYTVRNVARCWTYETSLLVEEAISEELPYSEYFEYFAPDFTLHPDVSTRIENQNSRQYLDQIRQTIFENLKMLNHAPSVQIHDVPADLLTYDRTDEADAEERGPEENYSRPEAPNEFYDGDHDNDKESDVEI
IDE act: activators of human insulin-degrading enzyme in cells | activation, % at 5.96 µM | actives 0.073% (n = 340,000) | AID 493087 | HEK cells, FAbeta-B cleavage, fluorescence polarization; 0% vehicle, 100% cell-free pure enzyme wells;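 active = activation above the mean of all tested compounds plus 3 SD, set per screening campaign, cut at about 17% in these data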
IDE cell inh: inhibits human insulin-degrading enzyme in HEK cells. FAbetaB cleavage, fluorescence polarization. actives 0.41% (n = 320,000). AID 434962. inhibition, % at 5.59 µM;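 active = percent inhibition above the average of all tested compounds plus 3 SD, set per screening campaign, cut at about 16% in these data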;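 also: IDE supplied by intact live HEK cells; FP after avidin binding of uncleaved biotin substrate so inhibition keeps polarization high; 0% = DMSO wells and 100% = 60 µM reference IDE inhibitor Ii1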
SUMO Mot1 rescue: SUMOylation pathway inhibition by Mot1-301 growth rescue | S. cerevisiae Mot1-301 growth rescue, ATP luminescence, 38.5C; percent above DMSO median, 100 means doubled | growth rescue, % at 18.8 µM | actives 1% (n = 320,000);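 active = every valid replicate shows activation above 250% relative to neutral control wells; inactive = the rest, any valid replicate at or below 250%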;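 also: OY570 slx delta 5 strain wells were the positive control but not used for scaling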
Starred values were filed as active, the others as inactive; nt = not tested or not shown; + = active, no number; ! = repeats disagree.

SMILES | LANA-H2B inh | HDAC3 inh | IDE act | IDE cell inh | SUMO Mot1 rescue
NC(N)=Nc1ccc2[nH]c3c(c2c1)C[C@@]1(O)[C@H]2Cc4ccc(O)c5c4[C@@]1(CCN2CC1CC1)[C@H]3O5 | 1 | 60* | -41 | 12 | 251
O=P1(N(CCCl)CCCl)NCCCO1 (stereo not given) | -7 | -10 | 6 | 2 | -3
O=c1c2ccccc2nc(/C=C/c2ccc(O)cc2)n1-c1cccc(O)c1 | 5 | -9 | -148 | 83* | -2
Nc1cc(Cl)cc(C(=O)O)c1Cl | 38* | -10 | 2 | -1 | -1
CCC1(Cc2ccccc2)C(=O)NC(=S)N(C)C1=O (stereo not given) | nt | nt | -1 | nt | nt
C=CC1CN2CCC1CC2[C@@H](OC(=O)c1ccc(OC)cc1)c1ccnc2ccccc12 (stereo not given in full) | 32* | 2 | 2 | 3 | 143
O=C1C2CCN(CC2)C1Cc1ccc(OCc2ccccc2)cc1 (stereo not given) | -355 | -6 | -5 | -4 | -8
CC(=O)OC1C(O)C(C)OC(OC2C(OC(=O)C3CCC4C(C3)OC3(CC(OC(=O)/C=C/c5ccccc5)C(C)CO3)C43CO3)OC(C)C(O)C2OC(C)=O)C1O (stereo not given) | nt | nt | 6 | nt | nt
C[C@]12CCC3C(CC[C@H]4C[C@H](O)[C@H](O)C[C@]34C)C1CC[C@@H]2O (stereo not given in full) | nt | nt | -2 | nt | nt
O=C(O)c1cc[c]([Hg][Cl])cc1 | 4 | 95* | -61 | 96* | -3
CCN(CC)c1ccc(C=C2C(=O)N(C)C(=S)N(C)C2=O)o1 | -9 | 2 | -15 | 12 | -18
C=CC[C@@H](C)CC(=O)C(CCCN=[N+]=[N-])SOOc1ccccc1 (stereo not given in full) | 1 | 0 | 8 | 2 | 16
Cc1ccc(-n2c(/C=C/c3ccc4c(c3)OCO4)nc3ccccc3c2=O)cc1 | 0 | -1 | nt | 1 | 214
CCOC(=O)C1=C(N)Oc2cc(C)oc(=O)c2C12C(=O)N1c3c(cccc32)C(C)CC1(C)C (stereo not given) | 33* | -7 | 0 | 0 | 27
Cc1cnc[nH]1 | 6 | 1 | 1 | 3 | 106
CC(C)C[C@H]1C(=O)N2CCCC2[C@]2(O)O[C@](NC(=O)[C@@H]3C=C4c5cccc6[nH]cc(c56)CC4N(C)C3)(C(C)C)C(=O)N12 (stereo not given in full) | 21*! | -6 | 1 | 2 | -8
Cc1ccc(N/N=C/c2c(O)n(-c3ccccc3)c(=O)[nH]c2=O)cc1 | 5 | 0 | -2 | -2 | 99
Cn1cc(C=C(C#N)C#N)c2ccccc21 | + | 1 | 2 | -1 | -6
CN(C)c1ccc(/C=C2/C(=O)NC(=O)N(Cc3ccco3)C2=O)cc1 | -2 | 1 | -3 | 5 | 383*
O=C(O)CC[N+](=O)[O-] | -1 | 2 | 8 | 0 | 98
CC(C)CC(C)N (stereo not given) | 45* | -10 | 2 | -3 | 7
N#CC(=C(O)c1ccc(S(=O)(=O)N(CCCl)CCCl)cc1)c1nc2ccccc2[nH]1 | nt | nt | 9 | nt | nt
O=C1NC(=O)N(c2ccccc2F)C(=O)/C1=C/c1ccc(Sc2nc3ccccc3[nH]2)o1 | 1 | 4 | -44 | 34* | -13
CC(C)[C@@]1(NC(=O)[C@@H]2C[C@@H]3c4cccc5[nH]cc(c45)C[C@H]3N(C)C2)O[C@@]2(O)[C@@H]3CCCN3C(=O)[C@H](Cc3ccccc3)N2C1=O | 16* | 0 | -3 | 0 | 136
CCc1nnc(NS(=O)(=O)c2ccc(N=Cc3c(O)n(-c4ccc(Cl)cc4)c(=O)[nH]c3=O)cc2)s1 | 1 | 2 | 50* | 2 | 6
SMILES | LANA-H2B inh | HDAC3 inh | IDE act | IDE cell inh | SUMO Mot1 rescue
COc1ccccc1Cn1c(SCC(=O)C(C)(C)C)nc2cc(C(=O)N3CCC4(CC3)OCCO4)ccc2c1=O | 12* | 2 | nt | -3 | -20
CC(C)[C@H]1C(=O)N2CCC[C@H]2[C@]2(O)O[C@](NC(=O)[C@@H]3C=C4c5cccc6[nH]cc(c56)C[C@H]4N(C)C3)(C(C)C)C(=O)N12 | 11* | 0 | -4 | 4 | 12
COc1ccc(OCC(=O)N2CCN(Cc3ccc(SC)cc3)CC2)cc1 | 4 | 0 | 0 | 8 | 262*
COc1cccc(-n2c(/C=C/c3ccccn3)nc3ccccc3c2=O)c1 | -5 | -1 | 2 | nt | -13
CCOC(=O)c1c(C)n(Cc2ccccc2)c2ccc(OCC(O)Cn3nc(C)nc3C)cc12 (stereo not given) | 0 | -2 | -10 | 15 | 306
CSc1ccc(C(=O)C2CCCN(Cc3cnc(SC)nc3)C2)cc1 (stereo not given) | 0 | 14 | 3 | -3 | 305*
Oc1ccc(-[n+]2c(-c3ccccc3)cc(-c3ccccc3)cc2-c2ccccc2)cc1 | -3 | 7 | 2 | -2 | -5
CC12CCC(=O)C=C1C=CC1C2CCC2(C)C(O)CCC12 (stereo not given) | nt | nt | 1 | nt | nt
CCOC(=O)C1=C(N)Oc2cc(C)oc(=O)c2C12C(=O)N1c3c(cccc32)C(C)=CC1(C)C (stereo not given) | 6 | 12 | -3 | -6 | 2
CC(=O)Nc1cc(C(=O)N2CCC3(CC2)OCCO3)ccc1Sc1ccc(F)cc1 | 29* | -5 | 4 | -6 | 327
ClC1C(Cl)C(Cl)C(Cl)C(Cl)C1Cl (stereo not given) | 0 | 7 | 8 | 1 | 331*!
C[C@]12CCC(=O)C=C1CC[C@@H]1C2CC[C@]2(C)C(=O)CCC12 (stereo not given in full) | -1 | -5 | -4 | -1 | 37
N#Cc1ccc(Cn2cc(C=O)c3ccccc32)cc1 | 2 | -6 | 7 | -4 | 12
CC12CC(O)C3C(CCC4=CC(=O)CCC43C)C1CCC2=O (stereo not given) | nt | nt | 3 | nt | nt
O=[N+]([O-])/C=C/c1c(Cl)cccc1Cl | nt | nt | -17 | nt | nt
COc1ccc(/C=C/C=C2C(=O)NC(=S)NC2=O)cc1 | nt | nt | -4 | nt | nt
C[C@]12CCC(=O)C=C1CC[C@@H]1[C@@H]2CC[C@]2(C)C(=O)CC[C@@H]12 | 16*! | -2 | -3 | -7 | 7
O=C(c1ccc2c(=O)n(Cc3ccc4c(c3)OCO4)c(=S)[nH]c2c1)N1CCC2(CC1)OCCO2 | 57* | -2 | 4 | -4 | -24
CN1C[C@H](CO)C=C2c3cccc4[nH]cc(c34)C[C@H]21 | 2 | -112 | 1 | 1 | -9
Cc1ccc(NP(=O)(Oc2ccccc2F)Oc2ccccc2F)cc1C | nt | 30* | 5 | -2 | -16
CCOP(=O)(OCC)c1ccc(OP(=O)(c2cccc([N+](=O)[O-])c2)c2cccc([N+](=O)[O-])c2)cc1 | 0 | 57* | 11 | 0 | -7
O=C1Nc2ccc(Br)cc2C(c2ccccc2Cl)=NC1O (stereo not given) | -5 | 3 | 3 | 5 | 574*
Cc1cccc(NP(=O)(Oc2ccccc2F)Oc2ccccc2F)c1 | nt | 20 | 6 | 6 | -15
C1CCC(NC2CCCCC2)CC1 | 141* | 2 | 1 | 1 | 116
